According to the supplement of paper PMC10849652:
About 7,900 targets were measured; listed, in parts, are those with a hit and a random draw of the rest. About 0.6% of all pairs of compound and target were hits. Values without a mark were called inactive.

How the values were obtained:
Assay in all cases: log2 fold change, soluble protein after heating vs DMSO (PISA); higher = thermal stabilisation; K562 cells, 10 uM, 30 min; active = over 0.2 and 3.5 SD of the protein, either way, in both replicates (recomputed)
[1] = compound: CC1=C(C=C(C=C1)NC(=O)C2=CC(=CC=C2)C(C)(C)C#N)NC3=CC4=C(C=C3)N=CN(C4=O)C
Outline: (§1)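 Soluble protein was quantified by TMTpro 16plex LC-MS/MS after channel sums were equalised. It was obtained as the supernatant after 21,000xg for 90 min from pooled aliquots of K562 cells (2×10^6 cells/mL, 10 μM compound, 30 min) heated for 3 min across 48°C-58°C and extracted in PBS with 0.5% NP-40 at 4°C. Thermal stability values are relative to control samples and come from duplicates. They are given as log2 fold changes.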

[2] = compound: CC1=C(C=C(C=C1)NC(=O)C2=CC(=CC=C2)N(C)C)NC(=O)C3=CC=C(C=C3)O
Outline: as §1

[3] = compound: CC1=CC=C(C=C1)SC2=C3C=C(SC3=CN=C2)C(=O)N
Outline: as §1

[4] = compound: CC1=NC(=CC=C1)C2=C(N=C(N2)C(C)(C)C)C3=CC4=NC=CN=C4C=C3
Outline: as §1

Nexturastat A = compound: CCCCN(Cc1ccc(C(=O)NO)cc1)C(=O)Nc1ccccc1 [Nexturastat A]
Outline: as §1

vemurafenib = compound: CCCS(=O)(=O)Nc1ccc(F)c(C(=O)c2c[nH]c3ncc(-c4ccc(Cl)cc4)cc23)c1F [vemurafenib]
Outline: as §1

[5] = compound: CCCS(=O)(=O)Nc1ccc(F)c(C(=O)c2c[nH]c3ncc(Cl)cc23)c1F
Outline: as §1

[6] = compound: CCCc1cc(C)[nH]c(=O)c1CNC(=O)c1cc(-c2ccnc(N3CCN(C)CC3)c2)cc2c1cnn2C(C)C
Outline: as §1

givinostat = compound: CCN(CC)Cc1ccc2cc(COC(=O)Nc3ccc(C(=O)NO)cc3)ccc2c1 [givinostat]
Outline: as §1

barasertib = compound: CCN(CCCOc1ccc2c(Nc3cc(CC(=O)Nc4cccc(F)c4)[nH]n3)ncnc2c1)CCOP(=O)(O)O [barasertib]
Outline: as §1

Chain of UniProt P10398 (P10398 whole entry, looked up): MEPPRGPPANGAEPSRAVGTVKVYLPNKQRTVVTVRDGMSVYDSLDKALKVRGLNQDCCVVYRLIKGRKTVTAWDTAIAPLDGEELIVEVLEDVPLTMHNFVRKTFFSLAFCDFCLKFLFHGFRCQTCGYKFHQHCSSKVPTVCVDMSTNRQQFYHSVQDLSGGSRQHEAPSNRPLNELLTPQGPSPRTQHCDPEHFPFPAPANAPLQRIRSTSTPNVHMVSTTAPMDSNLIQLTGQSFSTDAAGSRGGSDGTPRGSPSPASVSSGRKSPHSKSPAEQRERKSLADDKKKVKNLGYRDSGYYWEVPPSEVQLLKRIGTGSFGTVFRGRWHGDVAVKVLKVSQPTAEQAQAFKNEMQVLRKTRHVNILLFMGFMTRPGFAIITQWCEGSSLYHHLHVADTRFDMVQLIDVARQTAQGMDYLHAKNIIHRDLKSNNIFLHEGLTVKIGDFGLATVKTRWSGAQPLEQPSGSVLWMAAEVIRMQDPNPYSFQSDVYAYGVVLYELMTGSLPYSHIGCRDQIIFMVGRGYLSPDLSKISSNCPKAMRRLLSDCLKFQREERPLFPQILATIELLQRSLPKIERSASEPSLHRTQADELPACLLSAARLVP
Chain of UniProt Q9HC16 (Q9HC16 whole entry, looked up): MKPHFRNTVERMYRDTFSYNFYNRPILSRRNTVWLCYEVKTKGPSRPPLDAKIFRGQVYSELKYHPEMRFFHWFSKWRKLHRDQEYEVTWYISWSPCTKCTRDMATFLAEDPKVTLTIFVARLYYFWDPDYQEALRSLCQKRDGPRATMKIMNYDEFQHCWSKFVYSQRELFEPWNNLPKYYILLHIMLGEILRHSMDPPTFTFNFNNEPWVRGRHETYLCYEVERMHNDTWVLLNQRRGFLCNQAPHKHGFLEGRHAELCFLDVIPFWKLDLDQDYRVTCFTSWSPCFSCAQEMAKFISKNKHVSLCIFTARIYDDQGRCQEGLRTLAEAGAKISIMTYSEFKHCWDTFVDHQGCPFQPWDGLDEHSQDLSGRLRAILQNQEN
Chain of UniProt Q5JTZ9 (Q5JTZ9 whole entry, looked up): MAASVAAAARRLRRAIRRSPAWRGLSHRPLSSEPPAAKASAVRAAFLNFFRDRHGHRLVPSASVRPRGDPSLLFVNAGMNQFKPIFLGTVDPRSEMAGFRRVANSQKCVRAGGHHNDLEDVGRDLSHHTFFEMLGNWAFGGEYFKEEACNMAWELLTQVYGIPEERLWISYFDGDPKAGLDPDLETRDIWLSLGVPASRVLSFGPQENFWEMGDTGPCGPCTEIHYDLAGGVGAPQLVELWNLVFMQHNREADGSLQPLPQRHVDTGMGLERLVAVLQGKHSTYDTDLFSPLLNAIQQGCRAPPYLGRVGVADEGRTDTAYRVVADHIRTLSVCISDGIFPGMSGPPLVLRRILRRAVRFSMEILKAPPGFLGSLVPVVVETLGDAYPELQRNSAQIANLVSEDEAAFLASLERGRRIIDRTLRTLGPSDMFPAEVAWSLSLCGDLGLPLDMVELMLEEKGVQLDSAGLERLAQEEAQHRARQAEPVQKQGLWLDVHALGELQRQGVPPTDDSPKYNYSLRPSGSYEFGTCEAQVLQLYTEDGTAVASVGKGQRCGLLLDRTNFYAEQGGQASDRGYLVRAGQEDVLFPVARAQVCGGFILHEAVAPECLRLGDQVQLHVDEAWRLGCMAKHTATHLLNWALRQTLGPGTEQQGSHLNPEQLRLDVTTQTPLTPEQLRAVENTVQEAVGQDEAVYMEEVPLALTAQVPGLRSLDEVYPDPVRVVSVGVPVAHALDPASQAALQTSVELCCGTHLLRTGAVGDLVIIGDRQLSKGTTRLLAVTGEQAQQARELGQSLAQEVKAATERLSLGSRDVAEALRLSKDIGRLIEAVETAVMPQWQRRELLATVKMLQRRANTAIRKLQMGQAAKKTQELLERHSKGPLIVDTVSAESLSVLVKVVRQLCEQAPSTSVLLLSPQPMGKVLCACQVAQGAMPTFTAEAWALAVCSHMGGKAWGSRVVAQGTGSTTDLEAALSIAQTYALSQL
Chain of UniProt Q13685 (Q13685 whole entry, looked up): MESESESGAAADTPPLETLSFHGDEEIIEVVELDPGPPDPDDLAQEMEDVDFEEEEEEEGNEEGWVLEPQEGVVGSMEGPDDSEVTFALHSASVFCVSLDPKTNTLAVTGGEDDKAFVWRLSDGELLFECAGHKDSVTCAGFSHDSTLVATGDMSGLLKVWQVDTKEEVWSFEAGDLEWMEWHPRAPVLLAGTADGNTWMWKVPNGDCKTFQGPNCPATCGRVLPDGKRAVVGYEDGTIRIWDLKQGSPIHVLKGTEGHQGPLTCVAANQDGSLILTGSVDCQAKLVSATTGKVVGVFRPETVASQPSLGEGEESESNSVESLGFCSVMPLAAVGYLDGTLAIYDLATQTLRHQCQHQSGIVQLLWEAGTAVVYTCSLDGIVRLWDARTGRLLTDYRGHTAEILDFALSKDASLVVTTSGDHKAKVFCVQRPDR
Chain of UniProt Q96CW1 (Q96CW1 whole entry, looked up): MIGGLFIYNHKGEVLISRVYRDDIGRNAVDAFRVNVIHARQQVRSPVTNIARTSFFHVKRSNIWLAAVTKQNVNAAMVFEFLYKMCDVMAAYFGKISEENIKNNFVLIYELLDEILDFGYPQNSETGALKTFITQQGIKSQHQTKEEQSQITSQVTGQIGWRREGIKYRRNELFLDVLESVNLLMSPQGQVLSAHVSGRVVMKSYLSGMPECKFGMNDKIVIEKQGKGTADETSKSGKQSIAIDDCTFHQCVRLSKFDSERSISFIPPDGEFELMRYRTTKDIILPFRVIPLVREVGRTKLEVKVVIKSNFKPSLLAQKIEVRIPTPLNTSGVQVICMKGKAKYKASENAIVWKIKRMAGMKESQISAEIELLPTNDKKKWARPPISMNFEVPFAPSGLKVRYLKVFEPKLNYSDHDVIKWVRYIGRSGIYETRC
Chain of UniProt P18085 (P18085 whole entry, looked up): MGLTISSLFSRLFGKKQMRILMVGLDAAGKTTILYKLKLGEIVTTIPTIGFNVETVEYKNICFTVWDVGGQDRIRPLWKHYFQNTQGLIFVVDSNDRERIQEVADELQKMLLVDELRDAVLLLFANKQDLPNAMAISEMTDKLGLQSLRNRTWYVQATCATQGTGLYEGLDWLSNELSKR
Chain of UniProt P30837 (P30837 whole entry, looked up): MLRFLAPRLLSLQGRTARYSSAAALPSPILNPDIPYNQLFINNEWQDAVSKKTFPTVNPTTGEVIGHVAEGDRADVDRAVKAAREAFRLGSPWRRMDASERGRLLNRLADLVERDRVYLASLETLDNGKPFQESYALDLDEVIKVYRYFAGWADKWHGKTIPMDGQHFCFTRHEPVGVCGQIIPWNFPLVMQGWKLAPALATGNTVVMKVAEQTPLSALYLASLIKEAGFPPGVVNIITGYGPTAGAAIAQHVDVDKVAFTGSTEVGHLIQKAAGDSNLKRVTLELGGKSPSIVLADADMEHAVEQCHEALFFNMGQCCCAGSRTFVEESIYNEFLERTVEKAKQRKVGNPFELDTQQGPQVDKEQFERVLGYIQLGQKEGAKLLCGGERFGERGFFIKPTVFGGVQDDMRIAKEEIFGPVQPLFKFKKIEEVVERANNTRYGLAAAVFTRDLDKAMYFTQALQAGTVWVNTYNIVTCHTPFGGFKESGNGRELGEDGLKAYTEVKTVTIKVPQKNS
Chain of UniProt Q4L235 (Q4L235 whole entry, looked up): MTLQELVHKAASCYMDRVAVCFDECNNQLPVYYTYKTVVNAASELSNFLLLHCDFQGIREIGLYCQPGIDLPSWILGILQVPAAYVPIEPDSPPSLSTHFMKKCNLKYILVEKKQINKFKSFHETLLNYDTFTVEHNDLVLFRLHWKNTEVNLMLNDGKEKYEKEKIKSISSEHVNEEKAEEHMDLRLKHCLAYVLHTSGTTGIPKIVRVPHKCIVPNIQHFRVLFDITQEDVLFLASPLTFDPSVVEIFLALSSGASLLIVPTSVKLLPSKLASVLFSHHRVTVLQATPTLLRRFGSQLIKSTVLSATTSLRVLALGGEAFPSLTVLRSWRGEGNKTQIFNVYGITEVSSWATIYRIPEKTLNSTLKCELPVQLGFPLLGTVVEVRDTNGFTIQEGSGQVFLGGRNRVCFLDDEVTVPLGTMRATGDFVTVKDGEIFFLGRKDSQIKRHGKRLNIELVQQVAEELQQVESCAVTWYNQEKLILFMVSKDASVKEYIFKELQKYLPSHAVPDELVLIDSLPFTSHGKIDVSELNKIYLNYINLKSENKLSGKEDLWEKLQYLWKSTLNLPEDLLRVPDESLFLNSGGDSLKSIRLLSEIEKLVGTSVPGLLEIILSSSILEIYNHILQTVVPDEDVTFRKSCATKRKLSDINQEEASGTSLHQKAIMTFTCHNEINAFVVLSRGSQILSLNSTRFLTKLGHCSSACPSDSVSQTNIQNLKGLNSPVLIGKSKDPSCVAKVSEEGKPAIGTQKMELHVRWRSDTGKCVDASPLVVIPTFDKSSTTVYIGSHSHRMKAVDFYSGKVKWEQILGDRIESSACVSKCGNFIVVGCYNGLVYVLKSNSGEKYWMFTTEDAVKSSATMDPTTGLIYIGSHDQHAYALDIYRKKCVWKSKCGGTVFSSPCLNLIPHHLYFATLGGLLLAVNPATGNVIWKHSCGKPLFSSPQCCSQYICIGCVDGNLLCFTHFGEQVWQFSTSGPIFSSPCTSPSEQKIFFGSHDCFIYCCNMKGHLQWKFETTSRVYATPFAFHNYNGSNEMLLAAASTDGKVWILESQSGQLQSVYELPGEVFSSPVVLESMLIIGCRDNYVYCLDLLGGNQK
Chain of UniProt Q92934 (Q92934 whole entry, looked up): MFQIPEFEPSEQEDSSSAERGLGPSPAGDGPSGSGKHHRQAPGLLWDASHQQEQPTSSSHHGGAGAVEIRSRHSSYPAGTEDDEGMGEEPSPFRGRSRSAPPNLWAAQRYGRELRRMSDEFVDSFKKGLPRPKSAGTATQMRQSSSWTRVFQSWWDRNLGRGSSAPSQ
Chain of UniProt P36405 (P36405 whole entry, looked up): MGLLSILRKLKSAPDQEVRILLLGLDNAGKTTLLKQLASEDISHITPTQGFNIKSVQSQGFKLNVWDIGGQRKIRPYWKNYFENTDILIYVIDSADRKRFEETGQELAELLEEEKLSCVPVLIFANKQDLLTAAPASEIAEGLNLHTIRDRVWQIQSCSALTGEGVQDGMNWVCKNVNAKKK

| Target | log2 fold change [1] | log2 fold change [2] | log2 fold change [3] | log2 fold change [4] | log2 fold change (Nexturastat A) | log2 fold change (vemurafenib) | log2 fold change [5] | log2 fold change [6] | log2 fold change (givinostat) | log2 fold change (barasertib) |
| --- | --- | --- | --- | --- | --- | --- | --- | --- | --- | --- |
| BAP1 (UniProt Q92560) | -0.067 | -0.088 | -0.149 | -0.058 | 0.403 (active) | -0.089 | -0.055 | 0.085 | 0.495 (active) | -0.019 |
| ATG4B isoform 2 (UniProt Q9Y4P1) | -0.046 | -0.287 | 0.218 | -0.072 | 0.132 | 0.087 | -0.02 | 0.031 | 0.126 | 0.126 |
| AP2M1 (UniProt Q96CW1) | 0.022 | -0.019 | -0.023 | 0.002 | 0.073 | -0.006 | 0.014 | -0.049 | 0.031 | -0.074 |
| ARL3 (UniProt P36405) | -0.016 | 0.018 | 0.016 | 0.025 | -0.063 | 0.002 | 0.059 | -0.033 | 0.005 | -0.022 |
| ACO2 (UniProt Q99798) | 0.071 | -0.063 | 0.012 | 0.035 | -0.073 | 0.055 | 0.027 | -0.003 | -0.014 | 0.037 |
| BAIAP2 isoform 4 (UniProt Q9UQB8) | 0.034 | – | – | – | – | – | – | – | – | – |
| AAMP (UniProt Q13685) | 0 | -0.006 | -0.028 | -0.04 | 0.012 | -0.018 | 0.018 | -0.041 | 0.033 | -0.006 |
| AMD1 (UniProt P17707) | 0.013 | -0.142 | 0.049 | 0.078 | -0.048 | -0.126 | 0.041 | -0.027 | 0.07 | 0.016 |
| ARF4 (UniProt P18085) | 0.022 | -0.014 | 0 | 0.012 | -0.095 | 0.02 | 0.022 | 0.023 | 0.016 | 0.048 |
| APPL1 (UniProt Q9UKG1) | 0.012 | 0.008 | 0.035 | 0.015 | -0.032 | 0.066 | 0.017 | -0.033 | 0.039 | 0.02 |
| AAR2 (UniProt Q9Y312) | -0.01 | -0.026 | -0.032 | -0.035 | 0.074 | -0.018 | 0.021 | -0.105 | 0.018 | -0.023 |
| ATP13A3 (UniProt Q9H7F0) | 0.027 | 0.031 | -0.068 | 0.012 | -0.042 | -0.014 | -0.02 | -0.076 | 0.025 | -0.001 |
| BCCIP (UniProt Q9P287) | -0.023 | -0.015 | -0.009 | -0.01 | -0.002 | 0.02 | 0.036 | -0.004 | 0.035 | 0.033 |
| ARAF (UniProt P10398) | 0.063 | -0.049 | -0.069 | -0.007 | 0.003 | 0.064 | 0.123 | 0.019 | 0.029 | 0.074 |
| ALKBH5 (UniProt Q6P6C2) | -0.12 | -0.017 | -0.046 | -0.031 | -0.068 | -0.071 | -0.09 | 0.162 | 0.092 | -0.023 |
| AGPAT1 (UniProt Q99943) | -0.037 | -0.029 | -0.014 | -0.03 | -0.052 | 0.017 | -0.004 | 0.004 | 0.005 | 0.047 |
| AKAP8 (UniProt O43823) | -0.082 | 0.029 | -0.03 | -0.009 | 0.313 (active) | -0.062 | -0.05 | -0.034 | -0.027 | 0.024 |
| AARS2 (UniProt Q5JTZ9) | -0.003 | -0.047 | 0.017 | 0.079 | -0.015 | 0.045 | 0.04 | 0.049 | 0.05 | 0.058 |
| AASDH (UniProt Q4L235) | -0.001 | 0.024 | -0.043 | -0.056 | 0.179 | 0.094 | 0.103 | 0.149 | 0.033 | 0.09 |
| AGO1 (UniProt Q9UL18) | -0.213 | -0.021 | -0.025 | 0.193 | 0.084 | -0.023 | -0.006 | -0.111 | 0.071 | -0.064 |
| ALDH1B1 (UniProt P30837) | 0.054 | 0.008 | 0.128 | 0.017 | -0.104 | 0.011 | 0.032 | -0.016 | 0.032 | -0.001 |
| BAD (UniProt Q92934) | -0.198 | 0.007 | -0.021 | -0.051 | -0.324 (active) | -0.076 | -0.037 | 0.05 | -0.133 | -0.003 |
| ATP11A (UniProt P98196) | -0.033 | -0.022 | -0.039 | -0.007 | -0.005 | 0.032 | -0.027 | -0.035 | -0.007 | -0.033 |
| ADD3 isoform 2 (UniProt Q9UEY8) | 0.034 | -0.021 | -0.08 | -0.017 | -0.029 | 0.059 | 0.014 | -0.017 | – | – |
| AK6 (UniProt Q9Y3D8) | 0.02 | -0.04 | 0.012 | 0.032 | -0.056 | 0.1 | 0.053 | 0.076 | 0.083 | 0.138 |
| ACTR1B (UniProt P42025) | -0.056 | -0.124 | 0.001 | -0.003 | -0.134 | -0.029 | -0.022 | -0.009 | 0.006 | 0.031 |
| APOBEC3G (UniProt Q9HC16) | -0.019 | 0.069 | -0.064 | -0.014 | 0.172 | 0.069 | -0.083 | 0.051 | 0.129 | 0.019 |
| AARSD1 isoform 3 (UniProt Q9BTE6) | 0.016 | -0.04 | -0.003 | 0.034 | -0.077 | 0.003 | 0.122 | 0.03 | -0.273 (active) | 0.032 |
